# Hits are enriched below; roughly 7.3% of the tested compounds scored in any of these assays.
# AmpC no deterg: blocks E. coli AmpC beta-lactamase in detergent-free assay | P00811 | Potency, µM (series often up to 57.1 µM), for inactives: top-dose activity change, negative = inhibition, usual class: inhibitors | AmpC nitrocefin hydrolysis, absorbance 480 nm, 0.0001% Triton | 330,000 tested, 0.52% active;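 also: potency is read from the fitted curve at half-maximal effect; plate controls were no compound for no effect and no enzyme for full effect; nearly all actives have a fitted effect of over 20% in size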
# Target sequence (P00811 whole entry, looked up): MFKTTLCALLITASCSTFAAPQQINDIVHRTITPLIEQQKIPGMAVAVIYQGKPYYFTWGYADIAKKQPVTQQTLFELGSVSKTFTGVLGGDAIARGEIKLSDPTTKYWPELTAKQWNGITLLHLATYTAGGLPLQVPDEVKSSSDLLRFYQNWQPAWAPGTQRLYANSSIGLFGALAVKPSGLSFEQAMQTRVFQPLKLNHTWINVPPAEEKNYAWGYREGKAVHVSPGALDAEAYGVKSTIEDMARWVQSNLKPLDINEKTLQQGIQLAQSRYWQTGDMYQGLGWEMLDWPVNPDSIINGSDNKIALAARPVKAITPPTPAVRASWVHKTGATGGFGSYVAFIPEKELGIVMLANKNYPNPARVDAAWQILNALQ
#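 20 mM phosphate pH 7.0 + 0.01% (detergent screen) or 0.0001% Triton X-100; 5.3 nM AmpC reagent; cpd preinc 15 min RT; nitrocefin (800 uM stock) to start; A480 q20 s × 4 min; Activity was normalised to no-enzyme and no-compound control wells.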
# FMDV antiviral: blocks foot and mouth disease virus; FMDV antiviral cell-based qHTS; Potency, µM (doses to about 57.9 µM), inactives show at the highest dose activity change, negative = inhibition, usual class: inhibitors; 410,000 tested, 1.2% active; calls by dose curve; tested in HEK293T cells; also: read-out not given here; potency is read from the fitted curve at half-maximal effect; nearly all actives have a fitted effect of over 45% in size
# HCMV antiviral: human cytomegalovirus inhibition | 410,000 tested, 4.5% active | HFF cells, HCMV-luciferase reporter, 72 h; hits give low values | activity change, negative = inhibition, % at 57.5 µM | AID 1259415; in the data active = activity change below about -60%; inconclusive = no clear call, values can overlap the other calls; inactive = above about -39%
#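 After 16 h attachment at 37C, HFF cells received test compound and HCMV-luciferase (1 PFU/cell); reporter luminescence read 72 h later, data normalized against buffer-only and known inhibitor Salinomycin.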
# HCV inh: blocks hepatitis C virus | AID 651820 | Potency, µM (top dose mostly 41.8 µM), for inactives: top-dose activity change, negative = inhibition, hits mostly inhibitors | Huh7.5.1 HCVcc-Cre infection, luciferase reporter, 44 h | 340,000 tested, 3.4% active; also: potency is read from the fitted curve at half-maximal effect
#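 After 44 h co-culture of compound, cells and HCVcc-Cre (~0.5 moi), substrate is added for 15 min at room temperature and luciferase measured over 15 sec. Cells were seeded at 1,000/well and pre-cultured 4 h.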
# AmpC detergent: AmpC beta-lactamase inhibition with detergent present; Potency, µM (doses to about 114 µM), without a hit: at the top dose activity change, negative = inhibition, usual class: inhibitors; 370,000 tested, 0.041% active; AmpC hydrolysis of nitrocefin, absorbance 480 nm, 0.01% Triton;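 also: potency is read from the fitted curve at half-maximal effect; 0% = no-compound wells and -100% = no-enzyme wells; nearly all actives have a fitted effect of over 25% in size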
#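 AmpC (5.3 nM in the dispensed reagent) in 20 mM phosphate pH 7.0 with 0.01% (detergent screen) or 0.0001% Triton X-100 was preincubated with compounds for 15 min at room temperature. Nitrocefin was then added from an 800 uM solution, and hydrolysis was followed at 480 nm.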
# Active calls of the source: *; ? = inconclusive; . = no result given; [ ] = dose if it differs, or a comment. Unless noted, calls follow the shape of the dose curve; as a rule, active = well fitted curve in the direction sought with a large enough effect; inconclusive = small, poorly fitted or top-dose-only effect, or another doubt; inactive = no such curve, though single readings can be large; an effect the other way counts as inactive or inconclusive. Unless noted, % is scaled to controls: 0 for no effect and ±100 for the full control effect.
SMILES,AmpC no deterg,FMDV antiviral,HCMV antiviral,HCV inh,AmpC detergent
O=C(C[n+]1cc(-c2ccc(Cl)c(Cl)c2)n2c1CCC2)OCc1ccccc1,41%,-12%,4,5%,-8%
COc1ccc(CN2C(=O)C(n3ccc4ccccc43)c3ccccc32)cc1 (stereo not drawn),.,.,14,.,.
Cc1cccc(NC(=O)COc2ccccc2C(=O)NC(C)c2ccccc2)c1 (stereo not drawn),-30%,-18%,.,10µM*,-7%
O=C(O)c1ccccc1C(=O)c1cccc2c(Br)cccc12,.,-1%,0,-1%,.
O=[N+]([O-])c1cc(CN2CCN(c3ccccc3)CC2)c(O)c2ncccc12,-4%,-20%,-89*,?,3%
O=C(Nc1ccccc1)c1cc(S(=O)(=O)NCc2ccncc2)ccc1Cl,-23%,?,?,?,3%
CCOC(=O)c1cc(NC(=O)c2ccco2)ccc1N1CCOCC1,-6%,16%,1,25%,8%
O=C(CC(=O)c1ccccc1O)c1cccc(F)c1,-38%,11%,.,-11%,-6%
COc1ccc(-c2noc(CNC(=O)c3ccco3)n2)cc1,.,5%,9,.,11%
CCOc1ccc(NC(=O)Cn2cc(C(=O)c3ccccc3)c(=O)c3cc4c(cc32)OCCO4)cc1,.,?,-104*,.,9%
CC(C)c1ccc(OCc2ccc(C(=O)N3CCN(c4ccccn4)CC3)cc2)cc1,55%,?,-25,5µM*,8%
Cc1ccc(C)c(OC(=O)CSc2nnc(-c3ccc4c(c3)OCO4)o2)c1,.,0%,-1,.,24%
O=C(c1ccc(CSc2ccc(Cl)cc2)cc1)N1CCCC1,94%,12%,-63*,?,?
O=C(Cn1c(=O)c2sccc2n(Cc2cccc([N+](=O)[O-])c2)c1=O)NCCc1ccccc1,-25%,-19%,-1,?,-8%
Cc1ccc(Oc2nc3c(C)cccn3c(=O)c2/C=C(\C#N)C(N)=O)cc1,-17%,18µM*,11,-19%,-4%
C=CCNCCOCCOc1ccccc1-c1ccccc1,81%,-8%,?,-11%,3%
Cc1cc(C)cc(C(=O)NC(=S)Nc2ccc(Cc3ccncc3)cc2)c1,-22%,?,-74*,?,?
O=C(O)c1cccc(N2C(=O)/C(=C/c3ccc([N+](=O)[O-])cc3)C=C2c2ccccc2)c1,-26%,13µM*,7,5%,-10%
CC(=O)Nc1nonc1-c1nnc(SCc2ccccc2)n1C,.,-16%,19,.,-3%
Cc1ccc(OCCNc2ccc(S(=O)(=O)N3CCCC3)cn2)cc1,-21%,3%,5,-11%,0%
O=C(Nc1nnc(-c2ccco2)o1)c1ccc([N+](=O)[O-])s1,-13%,21%,-38,8.9µM*,-5%
COc1ccc2c(c1)c(C(C)=O)c(C)n2-c1ccc(C(C)=O)cc1,-6%,-24%,-74*,8%,-1%
COc1ccc(Oc2nc(C(F)(F)F)nc3ccccc23)cc1,-20%,?,?,-9%,2%
COc1cc(OC)c(OC)cc1NC(=O)CC1COc2ccccc2O1 (stereo not drawn),-14%,-1%,58,7%,?
Nc1ncc(/C=C/CNC(=O)c2cc(Cl)c(Br)[nH]2)[nH]1,.,.,-15,.,.
SMILES,AmpC no deterg,FMDV antiviral,HCMV antiviral,HCV inh,AmpC detergent
COc1cc(/C=C/C(=O)Nc2cccc(S(=O)(=O)NC3=NCCCCC3)c2)ccc1OCC#N,-26%,4%,-31,6.3µM*,-12%
O=C(NCc1ccccc1)C1C(=O)Nc2ccccc2C(=O)N1Cc1ccccc1 (stereo not drawn),.,19%,-12,.,.
COc1ccccc1OCC(=O)Nc1nc(-c2ccc(S(=O)(=O)N3CCOCC3)cc2)cs1,.,?,-27,16µM*,.
Cc1cc(=O)oc2cc(OC(C(=O)O)c3ccccc3)ccc12 (stereo not drawn),-8%,-1%,-27,16%,-11%
COc1cc(-c2cnc3c(NC=O)cc(-c4cccc(C(F)(F)F)c4)cn23)cc(OC)c1OC,.,20µM*,-67*,.,.
COc1ccc(CNC(=O)C2CCN(c3nnc(C)c4c(C)n(-c5ccc(C)cc5)nc34)CC2)cc1,.,-22%,-107*,.,3%
CC(C)CC1NC(=O)N(CC(=O)Nc2cc([N+](=O)[O-])ccc2F)C1=O (stereo not drawn),-19%,-21%,1,36%,.
COc1ccc(Cl)cc1C(=O)CSc1nnnn1C1CCCC1,-4%,12%,-16,?,-14%
CC(=O)N1CCN(c2ccc(NC(=O)c3ccc(Cl)cc3)cc2)CC1,-12%,2%,-18,7%,-13%
CC(C)(O)C#Cc1ccc(C(=O)N2CCN(c3ccc([N+](=O)[O-])cc3)CC2)cc1,55%,?,-85*,?,4%
S=c1[nH]nc(-c2ccc(Cl)cc2)n1/N=C/C=C/c1ccco1,16µM*,-13%,-8,-14%,-6%
CCCOCc1cc(CN2CCN(c3cccc(Cl)c3)CC2)c(O)c2ncccc12,.,-23%,-97*,.,24%
CCCCn1c(O)c(C(C)=NCc2cc(OC)cc(OC)c2)c(=O)[nH]c1=O,32%,-7%,-10,?,3%
COc1ccc(CNC(=O)Cn2cc3c(n2)CCCCC3)cc1,7.1µM*,-18%,-12,13%,-4%
Cn1c(=O)[nH]c(=O)c2c1nc(Br)n2C/C=N/NC(N)=S,-11%,.,-33,.,-1%
O=c1cc(C(F)(F)F)[nH]c2c(OC(F)(F)F)cccc12,-20%,?,-95*,11%,-6%
COc1ccccc1/C=C/C(=O)Nc1cccc(S(=O)(=O)NC2=NCCCCC2)c1,-25%,-10%,-15,?,-6%
O=C(c1cc(-c2ccccc2)on1)N(Cc1cccnc1)C(c1ccccn1)c1nc2ccccc2[nH]1 (stereo not drawn),.,49%,-16,.,.
CCOc1ccccc1C(=O)Nc1ccccc1C(N)=O,-25%,0%,-6,4%,?
O=C(CN1CCOCC1)Nc1ccc(S(=O)(=O)N2CCCCCC2)cc1,-2%,7%,-82*,8%,?
O=C(CSc1nnc(-c2cccnc2)n1Cc1ccco1)Nc1nc(-c2ccc(F)cc2)cs1,36%,20µM*,-74*,25µM*,-14%
O=c1cc(-c2cccc(F)c2)[nH]c2ccccc12,-30%,-9%,-77*,4%[8.37 µM],-8%
